# NPR1 antag = Natriuretic polypeptide receptor (hNpr1) antagonism - Primary qHTS | Potency, µM (highest dose often 46.3 µM), most hits filed as inhibitors | 1.6% of 76,000 active | AID 1347048, 2019 | Atrial natriuretic peptide receptor 1 (Homo sapiens), P16066 | HEK293 hNpr1 GloSensor cGMP, ANP-stimulated luminescence; calls by dose curve; note: nearly all actives have a fitted effect of over 60% in size
#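 HEK293 cells stably expressing human Npr1 and cGMP GloSensor pGS-40F, loaded 2 h with 2% GloSensor reagent, given compound 30 min at room temperature. Luminescence read before and 20 min after 0.1 nM hNppA.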
# HEK cytotox = Cytotoxic Profiling in HEK 293 Cell Line of Diverse Libraries Using Quantitative High-Throughput Screening. HEK 293 viability, ATP luminescence (CellTiter-Glo), 48-72 h. Potency, µM (top dose mostly 115 µM), hits mostly inhibitors. 6.6% of 94,000 active; note: nearly all actives have a fitted effect of over 60% in size
#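 CellTiter-Glo luminescence (cellular ATP) was read after 48 or 72 hr of compound exposure at 37 degree Celsius. Cells were HEK 293 plated at 250 cells/well.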
# NIH3T3 tox = Cytotoxic Profiling in NIH 3T3 Cell Line of Diverse Libraries Using Quantitative High-Throughput Screening | NIH 3T3 viability, CellTiter-Glo ATP luminescence, 48-72 h | Potency, µM (series often up to 96.7 µM), most hits filed as inhibitors | 4.3% of 94,000 active | AID 1345082, 2018; note: nearly all actives have a fitted effect of over 55% in size
#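 Cytotoxicity is measured as loss of cellular ATP: NIH 3T3 cells (400/well) are exposed to compound for 48 or 72 hr at 37 °C, then CellTiter-Glo luminescence is imaged after 10 min at room temperature.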
# Luciferase inh = Firefly luciferase inhibition profiling of diverse chemical library using quantitative high-throughput screening | Luciferin 4-monooxygenase (Photinus pyralis), P08659 | purified P. pyralis luciferase, luminescence, biochemical | Potency, µM (highest dose often 115 µM), usual class: inhibitors | 2.5% of 76,000 active; note: nearly all actives have a fitted effect of over 65% in size
# Target sequence (P08659 whole entry, looked up): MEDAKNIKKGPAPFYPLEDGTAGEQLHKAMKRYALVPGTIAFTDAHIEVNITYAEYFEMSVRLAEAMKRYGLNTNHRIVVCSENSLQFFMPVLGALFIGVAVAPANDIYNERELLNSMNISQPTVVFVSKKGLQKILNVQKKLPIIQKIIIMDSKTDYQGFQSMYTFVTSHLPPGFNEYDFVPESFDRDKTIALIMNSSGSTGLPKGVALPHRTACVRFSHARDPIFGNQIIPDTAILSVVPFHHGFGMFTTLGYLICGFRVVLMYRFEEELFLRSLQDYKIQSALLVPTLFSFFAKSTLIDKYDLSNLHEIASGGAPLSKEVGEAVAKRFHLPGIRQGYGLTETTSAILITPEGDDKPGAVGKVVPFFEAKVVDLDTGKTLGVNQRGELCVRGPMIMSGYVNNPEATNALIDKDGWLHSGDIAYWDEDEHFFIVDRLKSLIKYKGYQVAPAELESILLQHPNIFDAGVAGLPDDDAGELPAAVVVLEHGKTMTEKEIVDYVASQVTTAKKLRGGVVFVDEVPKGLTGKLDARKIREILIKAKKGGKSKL
#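 Purified P. pyralis luciferase (10nM final) in 50mM Tris acetate pH 7.5, 10mM Mg acetate, 0.01% Tween-20, 0.05% BSA with 10uM D-luciferin and 10uM ATP. Compounds titrated qHTS. Luminescence imaged on CCD.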
# Numbers stand for hits; 0 = inactive; ? = inconclusive; - = no result shown. Only some compounds are listed: those with a hit (about 11% of all), similar ones and a draw of the others. Unless noted, calls come from the whole dose curve; as a rule, active = well fitted curve in the direction sought with a large enough effect; inconclusive = small, poorly fitted or top-dose-only effect, or another doubt; inactive = no such curve, though single readings can be large; an effect the other way counts as inactive or inconclusive.
SMILES,NPR1 antag,HEK cytotox,NIH3T3 tox,Luciferase inh
O=C(NCc1ccc(F)cc1)c1cnc2n[nH]c(-c3ccccc3)c2n1,0,?,50µM,0
CC(C)(C)c1cc(C[C@@H]2C[C@H](NCc3ccccn3)C2(C)C)no1,?,50µM,50µM,0
COc1cccc(NC(=O)c2cc(-c3ccc(C(F)(F)F)cc3)nc3c2cnn3C)c1,-,39.8µM,?,-
C=CCOC(=O)C1=C(C)N(Cc2cccc(Cl)c2)C(=O)CC1c1ccccc1Cl (stereo not given),0,?,0,0
O=C1CCCCCN1C1CCN(Cc2cccc3ccccc23)CC1,0,79µM,79µM,0
CCN(CC)C1CCOC2(CCN(C(=O)c3sc(C)nc3C)CC2)C1 (stereo not given),0,0,0,0
O=C(CC1CCCN(c2cnn(CC3CC3)c(=O)c2)C1)Nc1cccc(F)c1 (stereo not given),0,?,22.4µM,0
COCCN1CCCCCC(O)c2cc(C(=O)N(C)Cc3cccnc3)ccc21 (stereo not given),0,?,?,0
CC(=O)NCc1nnc2n1C(C(=O)NCc1ccccc1F)CC2 (stereo not given),-,0,0,-
Cn1cc(CN2CCCCCCNC(=O)[C@@H]3CCC[C@@H]32)c2ccccc21,0,?,?,0
Cc1cccc(N2Cc3c(NCCCc4ccccc4)ncnc3N(C)CC2=O)c1,-,?,45µM,-
O=C(NC1CCCC1)C1CCCN(c2nccc(Nc3ccccc3F)n2)C1 (stereo not given),-,?,40µM,-
O=C(c1coc(COc2ccc(F)cc2Cl)n1)N1CCCCO1,0,?,0,35µM
COc1ccc(-c2ccc3c(c2)C(=O)N2CC[C@H](NC(=O)c4cccs4)[C@H]2C(=O)N3)c(OC)c1,0,?,0,?
N#Cc1cccc(OCc2nc3c(n2Cc2ccccc2)C(=O)N(Cc2ccccc2F)CCN3)c1,0,?,28µM,0
Cc1ccc(-c2cc(N3CCCN(C(=O)c4ccccc4C)CC3)n[nH]2)cc1C,?,32µM,40µM,0
Cc1ccc(NC2=N[C@H]3[C@@H](O)[C@H](O)C[C@H](C(=O)N4CCC(C(N)=O)CC4)[C@H]3S2)cc1,0,0,0,50.1µM
Cc1cccc(-c2nc(Cn3c(-c4ccc(F)cc4)nc(C)c(CCO)c3=O)c(C)o2)c1,0,0,0,0
COc1ccc(C(=O)N2CCC3(CC2)CC(N(C(=O)c2ccccc2)C2CC2)CCO3)cn1 (stereo not given),0,0,0,0
COc1ccc(C(=O)N(C)C2CCc3ccccc32)cc1 (stereo not given),0,?,0,0
CNC(=O)c1cc[nH]c1C1CCCN(C(=O)c2ccc(C)[nH]c2=O)C1 (stereo not given),0,0,0,0
CC1=C[C@@H](CNC(C)C)[C@H](C(C)C)C[C@H]1Cc1nnc(C(C)(C)C)o1,0,0,0,0
CC(C)CCN1CCOc2cc(C(=O)N(C)c3cccnc3)ccc2C1,0,112µM,?,0
O=C(CCCc1ccccc1)NCc1nnc2c(-c3nc(C4CC4)no3)cccn12,0,0,0,0
CC1=C[C@@H](CNC(=O)CC2(CC(=O)O)CCCC2)[C@H](C(C)C)C[C@H]1Cc1nc2ccc(F)cc2[nH]1,0,0,0,0
SMILES,NPR1 antag,HEK cytotox,NIH3T3 tox,Luciferase inh
NC(=O)NCCC(=O)N1CCc2onc(C(c3ccccc3)c3ccccc3)c2C1,0,0,?,0
O=C1COc2ccc(OCC3CC3)nc2CN1Cc1ccc(C(F)(F)F)cc1,0,79µM,79µM,0
Cc1ccc([S+](=O)([O-])NC2CCCN(Cc3cccc(-c4ccc(C)c(Cl)c4)c3)C2)cc1 (stereo not given),-,28µM,?,-
COC[C@@H]1CN(C(=O)c2ccn[nH]2)C[C@H]1c1ccncc1,0,0,0,0
CCN(CCNC(=O)C1CCCCC(=O)N1)Cc1ccccc1 (stereo not given),-,0,0,-
N#Cc1cccnc1-c1ccc(C(=O)N2CCC(NC(=O)c3ccccn3)CC2)cc1,-,?,0,-
Cc1nc(C)c(C(=O)N2CC(Oc3ccc(-c4noc(-c5ccccc5)n4)cc3)C2)s1,?,0,0,?
OCC1CN(C2CCC2)CC12CCN(Cc1ccsc1)CC2 (stereo not given),0,89µM,?,0
Cc1ccc(CNC(=O)C2CCN(C(=O)c3ncn4c3COC(c3ccccc3)C4)CC2)cc1 (stereo not given),0,0,0,16µM
Cn1ncc2c(C(=O)NCc3ccc(F)cc3)cc(-c3ccc(Cl)nc3)nc21,-,40µM,?,-
COc1ccc(CC(=O)N2CCCN(c3cc(-c4ccc(Br)cc4)[nH]n3)CC2)cc1OC,?,?,?,0
Cc1ccccc1CN1CCN2C(=O)N(C3CCCCC3)C[C@H]2C1,0,?,?,0
COc1cccc(-c2ccc3ncn(-c4ccc(F)cc4F)c(=O)c3n2)c1,0,?,50.1µM,?
CN(C)c1ccc(C(=O)NC2CCCN(c3cc(-c4ccc(F)cc4)[nH]n3)C2)cc1 (stereo not given),0,35µM,?,?
Cc1ccc(-c2noc([C@@H]3Cc4nc[nH]c4CN3Cc3ccc(F)cc3)n2)cc1,?,89.1µM,35.5µM,50.1µM
O=C1C(Oc2ccc(F)cc2)C2(CCCCC2)N1Cc1ccc(F)cc1 (stereo not given),-,40µM,25µM,-
CCN1C(=O)COC[C@@H]1[C@H](O)c1ccc(NC(=O)c2ccnc(Cl)c2)cc1,0,?,?,0
COCCNc1ncc(-c2cccc(N)c2)c2c1OCC2,0,?,?,25µM
O=C(NCC1CC1)c1ccc2c(c1)OCCN(c1ccccc1)C2,0,11µM,?,0
COC(=O)CNC(=O)C1CCCN(c2nccc(Nc3ccccc3OC)n2)C1 (stereo not given),-,0,0,-
COc1ccc(C(=O)NC2CCCN(Cc3ccc(-c4cccc(OC)c4)cc3)C2)cc1 (stereo not given),-,35µM,0,-
O=C(NCCCc1ccccc1)C1CCN(c2nccc(Nc3ccccc3F)n2)CC1,-,35µM,?,-
Cc1ccc(OCCC2CCN(C(=O)CCn3nc(C)cc3C)C2)cc1 (stereo not given),?,50µM,?,0
O=C(c1ccco1)N1CC[C@@H]2COCCN(Cc3ccccc3)[C@@H]2C1,0,0,0,0
CCc1nc(NC(=O)C2CC(=O)N(c3n[nH]c4cccc(F)c34)C2)sc1C (stereo not given),0,?,0,0
O=S(=O)(N[C@H]1CO[C@H]2[C@@H]1OC[C@@H]2n1cc(CC2CCCCC2)nn1)c1cccs1,0,79µM,?,0
CCC(C)C(=O)NCc1cc2c(nc1OC)CN(CCc1ccccn1)C2=O (stereo not given),0,0,0,0
O=C1COCC2(CN1)CN(C(=O)c1ccc(Cl)cc1)C2,0,?,0,0
O=C(NCC(F)(F)F)c1ccc2nc(-c3cccnc3)oc2c1,-,?,0,-
